Here are results for 38 molecules from PubChem BioAssay (NCI).

The structures appear in SMILES notation. The panel holds about 83,000 compounds, 20% with a hit somewhere; the sample as a whole holds those more often.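 Step 1: grow cells in 96-well plates. Step 2: add test compound at a single concentration. Step 3: incubate 48 h. Step 4: record percent growth.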 Values without a mark were called inactive. Active and inactive are the calls of the source. The calls were made as follows: active = growth percent below 10; inactive = the rest.

The first assay relates to BT-549 breast. The assay is described as follows: NCI-60 one-dose screen, 48 h (100 = growth as untreated, 0 = no growth, -100 = all killed). Particulars: 10 µM unless noted.
With `O=[As](O)(O)c1ccccc1[As](=O)(O)O`, the growth was 116%. The same measure, in the same setting: to `Clc1ccc(COC(Cn2ccnc2)c2ccc(Cl)cc2Cl)cc1` (centres undefined) belongs 55.9%; to `CN(C)C(=O)Oc1ccccc1`, 118%; to `CC[C@H](C)[C@H](NC(=O)C12C3C4C1C1C2C3C41NC(C)=O)C(=O)N(C)[C@H](C[C@@H](OC(C)=O)c1nc(C(=O)N[C@@H](Cc2ccccc2)C[C@H](C)C(=O)OC)cs1)C(C)C` (some centres undefined), 5.96% (active). Still for that read-out and setting: for `COc1ccc(C(=O)c2sc3nc4c(cc3c2N)N2CCC4CC2)cc1OC` the value was 81.5%; for `CCC(CC)CC1(C)CC2(C)CCOC2OO1` (centres undefined), 112%; for `ClCCN(CCCl)c1ccc(/C=N\N=C\c2ccc(N(CCCl)CCCl)cc2)cc1`, 50.5%. The same measure, in the same setting: for `CCOC(=O)C(Cc1ccc(N(CCCl)CCCl)cc1)NC(=O)C(CC(C)C)NC(C)=O` (centres undefined) the value was 65%; for `CNCc1cccnc1`, 124%.

With `CCN(CCO)C(Cc1ccccc1)c1ccccc1` (centres undefined), the growth was 100%.

For the molecule `C=CCc1cc2c(cc1OCC)OCO2`, the growth is 82.6%.

Take `N#Cc1c(Br)n(C2OC(CO)C(O)C2O)c2ncnc(N)c12` (centres undefined): the growth was 73.5%. In the case of `NC(=S)c1cn(C2OC(CO)C(O)C2O)c2ncnc(N)c12` (centres undefined), the growth is -43.1% (active). On the same count and under the same terms, for `O=P(N1CC1)(N1CC1)N1CCc2ccccc21` the value was 99.4%; for `Oc1ccc2c3c1OC1[C@@H](O)CC[C@@]4(O)[C@@H](C2)N(CC2CCC2)CC[C@]314` (some centres undefined), 106%. Still for that read-out and setting: to `COC(=O)[C@@]1(O)C[C@H]2O[C@]1(C)n1c3ccccc3c3c4c(c5c6ccccc6n2c5c31)C(=O)NC4` belongs -73.9% (active).

Turning to `ClCCN(CCCl)c1ccc(OCc2ccccc2)cc1`, the growth is 42.7%. For the molecule `N#CC1(C#N)C(c2ccc(N(CCCl)CCCl)cc2)OC23CCCCC2C1(C#N)C(=N)O3` (centres undefined), the growth was 84.6%. On the same count and under the same terms, to `COC(=O)[C@@H](C)C[C@H](Cc1ccccc1)NC(=O)c1nc([C@@H](C[C@H](C(C)C)N(C)C(=O)[C@@H](NC(=O)[C@H]2CC(=O)CCN2C)C(C)C)OC(C)=O)sc1C(C)C` belongs -10.6% (active). Still for that read-out and setting: to `Nc1ccc2c(c1)oc1ccccc12` belongs 97.9%. With `COc1cc2c(cc1OCCCCn1c(-c3cccs3)nc3ccccc31)N=C[C@@H]1CCCN1C2=O`, the growth is -55.6% (active). Still for that read-out and setting: to `CC[C@H](C)[C@H](NC(=O)C12C3C4C1C1C2C3C41NC)C(=O)N(C)[C@H](C[C@@H](OC(C)=O)c1nc(C(=O)N[C@@H](Cc2ccccc2)C[C@H](C)C(=O)OC)cs1)C(C)C` (some centres undefined) belongs 2.04% (active); to `COc1ccc(N(CC(=O)NCCC[Te]c2ccccc2)C(=O)CCSC2=C(C)C(=O)c3ccccc3C2=O)cc1`, -18.2% (active); to `NC(=Nc1ccccc1)N[N+](=O)[O-]`, 88.5%. On the same count and under the same terms, to `C[S+]1C=Cc2ccccc2C1c1ccc(Cl)cc1` (centres undefined) belongs 85.6%.

With `CC(C)[C@]12O[C@H]1[C@@H]1O[C@]13[C@]1(O[C@H]1C[C@H]1c4c(C(=O)c5ccccc5)oc(OC(=O)c5ccccc5)c4CC[C@@]13C)[C@@H]2O`, the growth was -24.3% (active). Same read-out and setting: for `CN(C)CC(C(=O)Cc1ccccc1)c1ccccc1` (centres undefined) the value was 76.3%. Same read-out and setting: to `O=C1C=C2C(=CCOC2O)O1` (centres undefined) belongs 52.8%; to `Clc1ccc(N2COOC3(OOC2)C2CC4CC(C2)CC3C4)cc1`, 68.7%. The same measure, in the same setting: for `O=c1[nH]c2ccc([N+](=O)[O-])cc2c(=O)o1` the value was 95.3%. On to `CN1CC(CNC(=O)OCc2ccccc2)CC2c3cccc4c3c(cn4C)CC21` (centres undefined), for which the growth is 50%. On the same count and under the same terms, for `NC(=O)c1c(Br)n(C2OC(CO)C(O)C2O)c2ncnc(N)c12` (centres undefined) the value was -16.1% (active).

In the case of `Cc1cc(N(CCCl)CCCl)ccc1/C=N\NC(=O)c1ccncc1`, the growth is 75.1%.

On to `COC(=O)CCC1=C(C)c2cc3[n-]c(cc4nc(cc5[n-]c(cc1n2)c(CCC(=O)OC)c5C)C=C4C)cc3C.[Cd+2]`, for which the growth is -31.9% (active). Still for that read-out and setting: to `CCCC(C)C1(CC)C(=O)NC(=O)N(C)C1=O` (centres undefined) belongs 105%; to `CC(=O)c1ccc(C(=O)NCC2CCC3(CC2)OOC2(CCCCC2)OO3)cc1`, 91.9%.

A further assay deals with MDA-MB-435 melanoma. The description is as above. The note with it: 10 µM unless noted.
Turning to `O=[As](O)(O)c1ccccc1[As](=O)(O)O`, the growth was 98.8%. The same measure, in the same setting: for `CN(C)C(=O)Oc1ccccc1` the value was 112%; for `COc1ccc(C(=O)c2sc3nc4c(cc3c2N)N2CCC4CC2)cc1OC`, 99.9%; for `CCC(CC)CC1(C)CC2(C)CCOC2OO1` (centres undefined), 109%.

As for `ClCCN(CCCl)c1ccc(/C=N\N=C\c2ccc(N(CCCl)CCCl)cc2)cc1`, the growth is 27.4%. The same measure, in the same setting: to `CCOC(=O)C(Cc1ccc(N(CCCl)CCCl)cc1)NC(=O)C(CC(C)C)NC(C)=O` (centres undefined) belongs 44.4%; to `CNCc1cccnc1`, 95.9%; to `C=CCc1cc2c(cc1OCC)OCO2`, 109%. On the same count and under the same terms, for `N#Cc1c(Br)n(C2OC(CO)C(O)C2O)c2ncnc(N)c12` (centres undefined) the value was 51.4%; for `NC(=S)c1cn(C2OC(CO)C(O)C2O)c2ncnc(N)c12` (centres undefined), -40.5% (active); for `O=P(N1CC1)(N1CC1)N1CCc2ccccc21`, 111%. As for `Oc1ccc2c3c1OC1[C@@H](O)CC[C@@]4(O)[C@@H](C2)N(CC2CCC2)CC[C@]314` (some centres undefined), the growth was 101%. Consider `COC(=O)[C@@]1(O)C[C@H]2O[C@]1(C)n1c3ccccc3c3c4c(c5c6ccccc6n2c5c31)C(=O)NC4`, for which the growth was -90.2% (active). The same measure, in the same setting: for `ClCCN(CCCl)c1ccc(OCc2ccccc2)cc1` the value was 75%. Regarding `N#CC1(C#N)C(c2ccc(N(CCCl)CCCl)cc2)OC23CCCCC2C1(C#N)C(=N)O3` (centres undefined), the growth is 101%. In the case of `COC(=O)[C@@H](C)C[C@H](Cc1ccccc1)NC(=O)c1nc([C@@H](C[C@H](C(C)C)N(C)C(=O)[C@@H](NC(=O)[C@H]2CC(=O)CCN2C)C(C)C)OC(C)=O)sc1C(C)C`, the growth is -43.4% (active). On the same count and under the same terms, to `Nc1ccc2c(c1)oc1ccccc12` belongs 94.7%. Same read-out and setting: for `CNC(=O)Oc1ccc(C(C)(C)C)cc1OC(=O)NC` the value was 97%; for `COc1cc2c(cc1OCCCCn1c(-c3cccs3)nc3ccccc31)N=C[C@@H]1CCCN1C2=O`, -78.8% (active); for `CC[C@H](C)[C@H](NC(=O)C12C3C4C1C1C2C3C41NC)C(=O)N(C)[C@H](C[C@@H](OC(C)=O)c1nc(C(=O)N[C@@H](Cc2ccccc2)C[C@H](C)C(=O)OC)cs1)C(C)C` (some centres undefined), -27.9% (active).

For `COc1ccc(N(CC(=O)NCCC[Te]c2ccccc2)C(=O)CCSC2=C(C)C(=O)c3ccccc3C2=O)cc1`, the growth was 11.9%. As to `NC(=Nc1ccccc1)N[N+](=O)[O-]`, the growth is 118%. The same measure, in the same setting: to `CC(C)[C@]12O[C@H]1[C@@H]1O[C@]13[C@]1(O[C@H]1C[C@H]1c4c(C(=O)c5ccccc5)oc(OC(=O)c5ccccc5)c4CC[C@@]13C)[C@@H]2O` belongs -87.9% (active). In the case of `CN(C)CC(C(=O)Cc1ccccc1)c1ccccc1` (centres undefined), the growth was 26.8%.

Turning to `O=C1C=C2C(=CCOC2O)O1` (centres undefined), the growth is 5.62% (active). On the same count and under the same terms, to `Clc1ccc(N2COOC3(OOC2)C2CC4CC(C2)CC3C4)cc1` belongs 53.1%.

`Nc1ccc2c(c1)Cc1cc(Br)ccc1-2`: the growth is 111%. Same read-out and setting: for `O=c1[nH]c2ccc([N+](=O)[O-])cc2c(=O)o1` the value was 111%; for `CN1CC(CNC(=O)OCc2ccccc2)CC2c3cccc4c3c(cn4C)CC21` (centres undefined), 3% (active).

On to `NC(=O)c1c(Br)n(C2OC(CO)C(O)C2O)c2ncnc(N)c12` (centres undefined), for which the growth was 1.13% (active). Still for that read-out and setting: to `Cc1cc(N(CCCl)CCCl)ccc1/C=N\NC(=O)c1ccncc1` belongs 89.1%; to `COC(=O)CCC1=C(C)c2cc3[n-]c(cc4nc(cc5[n-]c(cc1n2)c(CCC(=O)OC)c5C)C=C4C)cc3C.[Cd+2]`, 23.1%. Still for that read-out and setting: to `CC(=O)c1ccc(C(=O)NCC2CCC3(CC2)OOC2(CCCCC2)OO3)cc1` belongs 88%.
